# Screens: PubChem BioAssay, Broad Institute
# Shown is part of a subset that was picked to be rich in hits.
# STK33 inh: inhibitors of human STK33 kinase. Q9BYT3. ADP-Glo luminescence, MBP substrate. inhibition, % at 12.5 µM. hit rate 0.44% among 27,000. AID 2322; in the data active = inhibition above about 20%; inconclusive = no clear call, values can overlap the other calls
# Target sequence (Q9BYT3 whole entry, looked up): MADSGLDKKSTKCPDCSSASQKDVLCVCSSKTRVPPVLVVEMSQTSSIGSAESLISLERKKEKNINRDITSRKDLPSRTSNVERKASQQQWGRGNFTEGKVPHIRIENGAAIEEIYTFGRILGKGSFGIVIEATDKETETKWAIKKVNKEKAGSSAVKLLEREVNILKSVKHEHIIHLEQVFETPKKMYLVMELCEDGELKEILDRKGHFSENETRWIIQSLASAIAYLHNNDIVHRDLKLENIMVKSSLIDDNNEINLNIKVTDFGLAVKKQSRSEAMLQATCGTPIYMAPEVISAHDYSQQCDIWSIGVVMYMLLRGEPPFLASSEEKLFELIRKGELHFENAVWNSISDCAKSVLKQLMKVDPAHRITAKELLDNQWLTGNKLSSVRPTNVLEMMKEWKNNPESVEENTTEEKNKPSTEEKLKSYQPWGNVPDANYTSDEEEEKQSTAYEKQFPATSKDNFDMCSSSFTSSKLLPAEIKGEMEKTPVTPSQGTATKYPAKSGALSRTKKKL
# MITF inhib: inhibitors of MITF; TRPM1 promoter luciferase, luminescence, 24 h; inhibition, % (no concentration beside the values); hit rate 0.28% among 37,000; AID 2240; in the data active = inhibition above about 85%; inconclusive = no clear call, values can overlap the other calls; inactive = below about 68%;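 note: human melanocyte line stably carrying TRPM1 promoter luciferase reporter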
# p53 PUMA act: restores mutant p53 pathway signaling in SW480 cells | SW480 PUMA-promoter luciferase, p53 mutant reactivation | activation, % at 9.98 µM | hit rate 1.5% among 28,000 | AID 624151; in the data active = activation above about 52%; inconclusive = no clear call, values can overlap the other calls
# NOMO-1 viab: STK33 inhibitor candidate reducing NOMO-1 cell viability | NOMO-1 AML viability, CellTiter-Glo luminescence, 72 h | AID 2330 | inhibition, % (no concentration beside the values) | hit rate 7.5% among 37,000; in the data active = inhibition above about 80%; inconclusive = no clear call, values can overlap the other calls
# Active calls of the source: *; ? = inconclusive; nt = not tested or not shown; ! = not active in a repeat.
SMILES,STK33 inh,MITF inhib,p53 PUMA act,NOMO-1 viab
CC/C(=C(\c1ccccc1)c1ccc(OCCN(C)C)cc1)c1ccccc1,3,-6,nt,96*!
CCn1c(SCC(=O)Nc2ccccc2-c2ccccc2)nnc1-c1cccs1,-1,0,-6,-15
C[C@H]1CN([C@@H](C)CO)C(=O)c2cc(NS(=O)(=O)c3ccccc3)ccc2O[C@@H]1CN(C)Cc1ccc(Oc2ccccc2)cc1,0,19,nt,68
N#Cc1cccc2cccc(Sc3ccccc3)c12,2,10,nt,41
C[C@@H]1CN([C@@H](C)CO)C(=O)Cc2cc(NC(=O)CCCCCC(=O)Nc3ccccc3N)ccc2O[C@@H]1CN(C)Cc1ccccc1,nt,18,nt,113*
C[C@@H]1CN([C@@H](C)CO)C(=O)c2cc(NS(=O)(=O)c3ccc(Cl)cc3)ccc2O[C@H]1CN(C)Cc1ccc(-c2ccccc2)cc1,nt,27,nt,106*
N#Cc1ccccc1OCCCCSc1ncccn1,-4,-97,102*,21
C[C@@H]1CN([C@@H](C)CO)C(=O)c2cccc(NC(=O)Nc3ccccc3)c2O[C@H]1CN(C)Cc1ccc(C(F)(F)F)cc1,nt,40,nt,88*
C[C@H]1CN([C@@H](C)CO)C(=O)c2cc(NC(=O)Nc3ccc(C(F)(F)F)cc3)ccc2O[C@@H]1CN(C)Cc1ccncc1,5,-22,nt,36
C=C(C)C(=O)O[C@H]1C[C@@]2(C)OC(=CC2=O)/C(COC(C)=O)=C\[C@H]2OC(=O)C(=C)C12 (some centres not stated),1,34,-80,120*
C[C@H](CO)N1C[C@H](C)[C@@H](CN(C)Cc2ccc(C(F)(F)F)cc2)Oc2ccc(NC(=O)Nc3ccc(F)cc3)cc2C1=O,nt,56,nt,119*
C[C@@H]1CN([C@@H](C)CO)C(=O)c2cccc(NC(=O)CCCCCC(=O)Nc3ccccc3N)c2O[C@H]1CN(C)Cc1ccncc1,nt,-23,nt,5
C[C@H]1CN([C@@H](C)CO)C(=O)c2cccc(NC(=O)Nc3ccc(C(F)(F)F)cc3)c2O[C@@H]1CN(C)C(=O)Nc1ccc2c(c1)OCO2,nt,-13,nt,96*
CC1=CC(=O)OC1(O)CCC(C)CC(=O)O (configuration not stated),0,nt,1,nt
COc1ccc(CN(C)C[C@H]2Oc3c(NC(=O)Nc4ccc(C(F)(F)F)cc4)cccc3C(=O)N([C@H](C)CO)C[C@H]2C)cc1,nt,-6,nt,95*
COc1ccc(NC(=O)Nc2cccc3c2O[C@@H](CN(C)Cc2ccc(C(=O)Nc4ccccc4N)cc2)[C@H](C)CN([C@@H](C)CO)C3=O)cc1,nt,5,nt,126*
COc1cccc(NC(=O)Cn2cc(C(=O)C(C)(C)C)c3ccccc32)c1,-6,37,3,16
CC(=O)OC[C@]12CCC(C)=CC1O[C@@H]1[C@H](O)[C@@H](O[C@H]3O[C@H](CO)[C@@H](O)[C@H](O)[C@H]3O)[C@@]2(C)C12CO2 (some centres not stated),5,nt,-68,nt
C[C@H]1CN([C@@H](C)CO)C(=O)c2cccc(NC(=O)Nc3ccc4c(c3)OCO4)c2O[C@@H]1CN(C)Cc1ccc(C(F)(F)F)cc1,nt,42,nt,110*
COc1cc(OC)cc(OCC(O)Cn2cnc3ccccc32)c1 (configuration not stated),2,12,12,22
Cc1ccccc1OCC(=O)NC(=S)Nc1ccccc1-c1nc2ccccc2s1,-5,-17,2,4
C[C@@H]1CN([C@H](C)CO)C(=O)c2cccc(NC(=O)CCCCCC(=O)Nc3ccccc3N)c2O[C@@H]1CN(C)Cc1ccccc1,nt,-25,nt,48
CCOC(=O)CC1Sc2ccccc2N=C1SCC(=O)Nc1cccc(C(F)(F)F)c1 (configuration not stated),nt,-7,nt,126*
C[C@H](CO)N1C[C@H](C)[C@@H](CN(C)CC2CCCCC2)Oc2ccc(NC(=O)Nc3ccc(F)cc3)cc2C1=O,nt,-6,nt,-3
CS(=O)(=O)N(CC(=O)Nc1ccc(Cl)c(Cl)c1)c1ccc(Br)cc1,7,116*,-19,115*
SMILES,STK33 inh,MITF inhib,p53 PUMA act,NOMO-1 viab
C[C@H]1CN([C@@H](C)CO)C(=O)Cc2cc(NS(=O)(=O)c3ccccc3)ccc2O[C@H]1CN(C)Cc1ccc(Cl)c(Cl)c1,6,23,nt,100*
C[C@@H]1CN([C@H](C)CO)C(=O)c2cc(NC(=O)Nc3cccc4ccccc34)ccc2O[C@@H]1CN(C)Cc1ccc(C(=O)Nc2ccccc2N)cc1,nt,4,nt,105*
C[C@H](CO)N1C[C@H](C)[C@H](CN(C)Cc2ccncc2)Oc2ccc(NC(=O)Nc3cccc4ccccc34)cc2CC1=O,nt,10,1,125*
COC(=O)c1ccccc1NC(=O)COc1ccc([N+](=O)[O-])c(C)c1,2,-16,-1,4
Fc1cccc(/C=N/N=C/c2cccc(F)c2)c1,nt,nt,88*,nt
COc1ccc(NC(=O)Nc2ccc3c(c2)C(=O)N([C@H](C)CO)C[C@H](C)[C@@H](CN(C)Cc2ccc(Cl)c(Cl)c2)OCCCC[C@@H](C)O3)cc1,2,20,nt,43
C[C@H](CO)N1C[C@H](C)[C@@H](CN(C)Cc2ccc(C(F)(F)F)cc2)Oc2c(NC(=O)Nc3ccccc3)cccc2C1=O,nt,20,nt,93*
O=C(CSc1nnnn1-c1ccccc1)Nc1ccc(Cl)cc1O,-3,42,-7,48
Cc1cc(COc2ccccc2OCc2cc(C)no2)on1,-3,nt,9,nt
CSc1cccc(NC(=O)CSc2nnc(-c3cccc(C)c3)o2)c1,3,-43,103*,-3
CC(Sc1nc(=O)cc(N)n1-c1ccccc1)C(=O)Nc1ccc(Cl)cc1 (configuration not stated),-3,-13,-8,-9
O=C(COc1ccc([N+](=O)[O-])cc1)Nc1cccc(O)c1,0,-33,117*,3
O=C(CSc1nc(-c2ccc(Cl)cc2)cc(C(F)(F)F)n1)c1ccccc1,5,-18,0,32
CCC1(C)Cc2c(sc3nc(SCC(=O)Nc4ccc(Cl)cc4)nc(N)c23)CO1 (configuration not stated),-2,14,12,30
COc1ccccc1NC(=O)COc1ccc(Cl)cc1CO,2,-36,63*,31
COC(=O)CSc1nnc(-c2cc(OC)c(OC)c(OC)c2)n1C,-1,-21,3,-3
C[C@@H]1CN([C@@H](C)CO)C(=O)c2cccc(NC(=O)c3ccc(-c4nccs4)cc3)c2O[C@@H]1CN(C)Cc1ccc(C(=O)Nc2ccccc2N)cc1,nt,60,nt,141*
COc1cc(O)cc2c1C(=O)OC(C)C2 (configuration not stated),-1,6,9,10
COc1ccc(C(=O)On2c(-c3ccccc3)cc3ccccc32)cc1,nt,nt,16,nt
Cc1cccc(NC(=O)CSc2cn(CCNC(=O)c3ccc(F)cc3)c3ccccc23)c1C,1,-32,nt,66
C[C@@H]1CN([C@@H](C)CO)C(=O)c2cccc(NC(=O)c3nc4ccccc4s3)c2O[C@@H]1CN(C)Cc1ccc(C(=O)O)cc1,nt,12,nt,15
O=C(O)c1cc(N=Cc2ccccc2O)ccc1O,nt,-2,nt,0
C[C@@H]1CN([C@@H](C)CO)C(=O)c2cc(NC(=O)Nc3ccccc3)ccc2O[C@@H]1CN(C)Cc1ccc(C(F)(F)F)cc1,2,25,nt,97*
C[C@@H]1CN([C@H](C)CO)C(=O)c2cccc(NC(=O)Nc3ccc(C(F)(F)F)cc3)c2O[C@H]1CN(C)CC1CC1,nt,26,-13,84*
C[C@H]1CN([C@@H](C)CO)C(=O)c2cc(NC(=O)Nc3ccccc3)ccc2O[C@H]1CN(C)C(=O)Nc1ccc(C(F)(F)F)cc1,nt,2,-15,33
